NIH3T3 tox – NIH 3T3 cell cytotoxicity; NIH 3T3 viability, CellTiter-Glo ATP luminescence, 48-72 h; Potency, µM (highest dose often 96.7 µM), for inactives: top-dose activity change, negative = cytotoxicity, hits mostly inhibitors; 4.3% of 94,000 active; AID 1345082; also: nearly all actives have a fitted effect of over 55% in size
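Cells were seeded at 400 per well, treated with pin-transferred compound, and kept 48 or 72 hr at 37 °C before CellTiter-Glo addition and luminescence imaging of cellular ATP.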
HEK cytotox – HEK 293 cell cytotoxicity. 6.6% of 94,000 active. Potency, µM (top dose mostly 115 µM), for the others: at the highest dose activity change, negative = cytotoxicity, hits mostly inhibitors. HEK 293 viability, ATP luminescence (CellTiter-Glo), 48-72 h; also: nearly all actives have a fitted effect of over 60% in size
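ATP-coupled CellTiter-Glo luminescence served as viability read-out, recorded 10 min after reagent addition at room temperature. HEK 293 cells, 250 cells/well, had been incubated with pintool-transferred compound for 48 or 72 hr at 37 degree Celsius.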
Luciferase inh – blocks purified firefly luciferase enzyme activity; P08659; purified P. pyralis luciferase, luminescence, biochemical; Potency, µM (titrated, usually from 115 µM), hits mostly inhibitors; 2.5% of 76,000 active; also: nearly all actives have a fitted effect of over 65% in size
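Luminescence read by CCD imaging after purified firefly luciferase (10nM final) was added to substrate buffer holding 10uM D-luciferin and 10uM ATP, pH 7.5, pre-dosed with compound.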
NPR1 antag – human Npr1 receptor antagonism; HEK293 hNpr1 GloSensor cGMP, ANP-stimulated luminescence; 1.6% of 76,000 active; P16066; Potency, µM (highest dose often 46.3 µM), for the others: at the top dose activity change, negative = inhibition, usual class: inhibitors; calls by dose curve; also: nearly all actives have a fitted effect of over 60% in size
Target sequence (P16066 whole entry, looked up): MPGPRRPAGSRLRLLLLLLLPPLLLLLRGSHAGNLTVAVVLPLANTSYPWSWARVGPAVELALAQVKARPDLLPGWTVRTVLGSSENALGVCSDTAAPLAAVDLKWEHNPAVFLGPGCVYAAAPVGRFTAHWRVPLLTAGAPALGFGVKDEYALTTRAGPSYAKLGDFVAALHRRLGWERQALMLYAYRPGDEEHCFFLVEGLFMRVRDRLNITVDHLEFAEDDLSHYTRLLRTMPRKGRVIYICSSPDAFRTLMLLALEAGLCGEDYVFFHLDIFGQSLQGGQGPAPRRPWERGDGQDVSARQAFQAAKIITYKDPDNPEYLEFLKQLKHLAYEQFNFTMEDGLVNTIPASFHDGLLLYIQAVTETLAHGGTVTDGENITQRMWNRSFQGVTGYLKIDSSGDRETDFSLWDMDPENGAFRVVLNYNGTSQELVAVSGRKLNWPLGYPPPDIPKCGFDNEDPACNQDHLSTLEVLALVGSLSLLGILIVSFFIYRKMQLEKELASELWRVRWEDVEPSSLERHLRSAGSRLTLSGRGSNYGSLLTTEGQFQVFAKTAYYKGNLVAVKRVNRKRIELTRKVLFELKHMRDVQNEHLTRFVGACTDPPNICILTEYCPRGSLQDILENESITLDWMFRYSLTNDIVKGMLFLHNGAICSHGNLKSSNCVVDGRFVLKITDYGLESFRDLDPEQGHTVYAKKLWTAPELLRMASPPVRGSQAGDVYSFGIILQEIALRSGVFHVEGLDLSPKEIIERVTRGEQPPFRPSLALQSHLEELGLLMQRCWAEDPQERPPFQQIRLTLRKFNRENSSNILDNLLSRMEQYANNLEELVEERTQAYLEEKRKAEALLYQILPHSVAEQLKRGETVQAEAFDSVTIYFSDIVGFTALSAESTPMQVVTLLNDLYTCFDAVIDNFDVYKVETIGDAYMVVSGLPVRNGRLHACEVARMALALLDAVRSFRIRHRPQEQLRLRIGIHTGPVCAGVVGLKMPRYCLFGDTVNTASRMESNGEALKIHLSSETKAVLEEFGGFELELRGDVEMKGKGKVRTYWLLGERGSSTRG
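Compound pre-incubated 30 min at room temperature on GloSensor-loaded HEK293 cells stably carrying hNpr1 and the pGS-40F cGMP biosensor. Stimulation uses hNppA at 0.1 nM final; luminescence is taken at baseline and 20 min post-agonist.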
Starred values were filed as active, the others as inactive; i = inactive; u = inconclusive; x = not tested or not shown; [ ] = dose if it differs, or a comment. Compounds with a hit are over-represented: about 11% of the library has one in this group of screens. Unless noted, calls follow the shape of the dose curve; as a rule, active = well fitted curve in the direction sought with a large enough effect; inconclusive = small, poorly fitted or top-dose-only effect, or another doubt; inactive = no such curve, though single readings can be large; an effect the other way counts as inactive or inconclusive. % is scaled to controls: 0 for no effect and ±100 for the full control effect; potency is read from the fitted curve at half-maximal effect.

SMILES | NIH3T3 tox | HEK cytotox | Luciferase inh | NPR1 antag
CC(C)(C)c1cccc(CN2CCC3(CCNCC3)C2)c1O | 22.4µM* | 22.4µM* | i | 4.6%
O=C(c1ccoc1)N1CCC(N2C[C@H](Oc3ccccc3)[C@@H]2c2ccncc2)CC1 | -24.4% | -24.2% | x | x
Cc1noc(C)c1-c1cc(-c2cccc(N3CCOCC3)c2)cn2cncc12 | 17.8µM* | u | i | -8.4%[70.6 µM]
O=C(c1ccccc1)N1CCC2(CC1)CCN(CCc1ccccc1)c1ccccc1O2 | u | 39.8µM* | i | -5.7%
COc1ccc(-c2ccc(C(=O)Nc3ccccc3Cl)cc2)nn1 | -26.6%[138 µM] | u | x | x
CC1(COCC2CC2)COc2ccc(C(=O)Nc3ccccc3)cc2N1 (configuration not stated) | u | u | 22.4µM* | -30.1%[70.6 µM]
COC[C@@H]1CN(C(=O)Cc2c[nH]c3ccccc23)C[C@H]1c1nc(C)no1 | -3.2% | 4.1% | i | 2.5%
COc1ccccc1-c1cc(NCc2ccncc2)c2onc(C)c2n1 | u | u | i | -0.1%[70.6 µM]
Cc1ccc(C(=O)N2CCC23Cc2ccccc2NC3=O)cc1 (configuration not stated) | -18.2%[138 µM] | 100µM* | i | 0.0%[70.6 µM]
COc1ccc(CC(=O)N2CCC(c3n[nH]c(=O)n3-c3ccc(C)cc3)CC2)cc1 | 31.6µM* | -7.9% | i | 0.0%
COCCNC(=O)c1ccc2nc(-c3cccnc3Cl)oc2c1 | -13.8%[138 µM] | i | x | x
O=C(NCc1nnc2cc(-c3nc(C4CC4)no3)ccn12)c1c(F)cccc1F | u | 35.5µM* | i | 1.7%
CCC1Oc2ccc(NC(=O)Cc3ccccc3)cc2CN(Cc2ccc(OC)cc2)C1=O (configuration not stated) | u | u | i | 0.4%
C[S+](=O)([O-])N1CCCC1C(=O)N1CCC(N2Cc3ccccc3C2=O)CC1 (configuration not stated) | 3.4% | -2.1% | x | x
O=C(NCc1ccc(Cl)cc1)c1c[nH]c2ncccc12 | u | u | 28.2µM* | -1.8%[70.6 µM]
CN(C)C(=O)NC1CCN(c2nccc(Nc3ccccc3Cl)n2)CC1 | 28.2µM* | 44.7µM* | x | x
COc1cccc(-c2ccc(C(=O)NCCN[S+](=O)([O-])c3cccc(C(F)(F)F)c3)cc2)c1 | u | 31.6µM* | x | x
Cn1ccc(C(=O)N2CC(CNc3ccccc3)C3(C2)CN(c2ccccc2)C3)n1 (configuration not stated) | u | 63.1µM* | i | u
COc1ccc(-c2ccnc3nc(Cc4ccc(F)cc4)nn23)c(F)c1 | u | 25.1µM* | i | -14.0%
CNC(=O)c1cc(-c2cccc(NC(C)=O)c2)cc2c1OCCN2Cc1cccnc1 | 44.7µM* | -10.4%[172 µM] | i | -3.4%[70.6 µM]
O=C1NCc2ccccc2CC12CCN(Cc1ccc(Cl)cc1)CC2 | -12.5% | u | x | x
Cc1noc(-c2cccs2)c1C(=O)NCCc1cccs1 | -26.9% | u | i | -0.2%
Cc1cc(C)c(CNC(=O)c2nc(-c3cccc(F)c3)cc3c2ccn3C(C)C)c(=O)[nH]1 | u | 31.6µM* | i | -7.4%[70.6 µM]
c1nc(-c2cc(NC3CCNCC3)nc3[nH]ccc23)c2sccc2n1 | u | u | i | -12.9%
Cc1noc2c(NCc3ccncc3)cc(-c3cccc(C(F)(F)F)c3)nc12 | 50.1µM* | 70.8µM* | i | -1.6%[70.6 µM]
SMILES | NIH3T3 tox | HEK cytotox | Luciferase inh | NPR1 antag
Cc1ccc2[nH]c(CN3CCC(c4cccc(C#N)c4)CC3)cc(=O)c2c1 | u | u | i | u
COc1ccc(-c2ccc3nnc(CNC(=O)c4cccc(NC(C)=O)c4)n3n2)cc1 | -14.0% | -15.8% | i | 5.6%
Cc1ccc(CNC(=O)C2(c3ccc(NC(=O)C4CC4)cc3)CCCCC2)o1 | u | 44.7µM* | i | -10.0%
COc1ccc(-c2ccccc2)cc1N1C(=O)[C@@H]2C[C@H]1CN2Cc1nc[nH]c1C | -29.6% | u | i | 1.2%
CC(C)c1cc(C(=O)N2CCn3nc(C(=O)Nc4ccccc4)cc3C2)n[nH]1 | u | u | u | 12.6µM*
O=C(Nc1cc(-c2ccncc2)nn1-c1ccccc1)C1CC1 | u | 2.4%[172 µM] | x | x
Cc1ccc(Nc2ccnc(N3CCCC(C(=O)NCCc4ccc(F)cc4)C3)n2)cc1 (configuration not stated) | 31.6µM* | 31.6µM* | x | x
O=[S+]([O-])(c1ccccc1)N1CCN(c2nccc(Nc3ccccc3Cl)n2)CC1 | 28.2µM* | u | x | x
Cc1nn(C)c(=O)n1C1CCN(S(=O)(=O)c2cccs2)CC1 | -9.7% | -1.6% | x | x
O=C(C[C@@H]1CCNC[C@@H]1Cc1cc(-c2ccccc2)on1)N1CCc2ccccc2C1 | 31.6µM* | 39.8µM* | i | -11.2%[70.6 µM]
CN1c2cc(C(=O)Nc3cccc(C#N)c3)ccc2C(=O)N2CCCCCC21 (configuration not stated) | u | u | 28.2µM* | 0.0%
COc1ccccc1Nc1ccnc(N2CCC(C(=O)NCc3cccc(C(F)(F)F)c3)CC2)n1 | 31.6µM* | u | x | x
OC[C@H]1CCN(c2ccnc3c(C(F)(F)F)cccc23)C[C@H]1O | -3.6% | u | i | -0.9%
O=C(c1nc2cccnc2n(C2CC2)c1=O)N1CCN([S+](=O)([O-])c2cccs2)CC1 | -7.4% | i | x | x
CC(=O)Nc1ccc(CN2C[C@@H](F)[C@@H](OCc3nc4cc(C)c(C)cc4[nH]3)C2)cc1 | u | u | i | 0.5%[70.6 µM]
CC1(C)[C@H]2CC[C@@H](CNC(=O)N3CCCC3)[C@@H]1C2 | u | 63.1µM* | i | -6.6%[70.6 µM]
COc1ccc(CN2C[C@@H](CO)[C@H](c3nc(C)no3)C2)cc1C | -14.8% | -5.0% | i | -1.2%
O=C(COc1ccccc1)NC1CCCc2c1[nH]c1ccccc21 (configuration not stated) | u | u | i | -4.2%
Cn1ncc2c(C(=O)NCc3cccnc3)cc(-c3cccc(C(F)(F)F)c3)nc21 | u | 50.1µM* | x | x
COc1ccc(C(=O)N2CCC(=O)N(CCC#N)C[C@H]3COc4ccc(C)cc4[C@H]32)cc1 | -20.7% | u | x | x
CCOC(=O)C1CCN(C(=O)c2cn3cc(-c4ccccc4)sc3n2)CC1 | -27.4% | -21.2% | x | x
O=C(NC1CC1)C1c2ccccc2C(=O)N(C2CCCCC2)C12CCCCC2 (configuration not stated) | u | 31.6µM* | i | -5.7%
